This note sets out measurements from PubChem BioAssay (NCI).

About 83,000 compounds went through this panel and 20% of them were active in at least one assay; those are over-represented in the sample as a whole.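 96-well plates, one dose, 48 hours. Percent growth reported; active if below 10.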 Values without a mark were called inactive. The source made the active and inactive calls.

Test systems include SK-MEL-2 melanoma; EKVX NSCLC; SN12C renal; UO-31 renal; TK-10 renal; ACHN renal; CAKI-1 renal; A498 renal; CCRF-CEM leukemia; MOLT-4 leukemia; SR leukemia; RPMI-8226 leukemia; OVCAR-8 ovarian; OVCAR-5 ovarian; OVCAR-4 ovarian; SK-OV-3 ovarian; IGROV1 ovarian; OVCAR-3 ovarian; HS 578T breast; NCI/ADR-RES ovarian.
What all share (assay): NCI-60 one-dose screen, 48 h (100 = growth as untreated, 0 = no growth, -100 = all killed)
Common to all, as to details: 10 µM unless noted

Turning to `Cc1ccccc1CCO`, the growth is 86.3% with SK-MEL-2 melanoma; 105% in the experiment with EKVX NSCLC; 107% in the experiment with SN12C renal; 88.8% in the experiment with UO-31 renal; 82.4% in the experiment on TK-10 renal; 98.4% in the experiment on ACHN renal. In addition, the growth in the experiment on CAKI-1 renal is 100%; in the experiment with A498 renal, 96.5%; in the experiment with CCRF-CEM leukemia it was 116%; in the experiment on MOLT-4 leukemia, 111%; in the experiment on SR leukemia it was 88.7%; with RPMI-8226 leukemia, 108%. Further, the growth is 100% in the experiment with OVCAR-8 ovarian; 95.9% in the experiment on OVCAR-5 ovarian; 106% in the experiment with OVCAR-4 ovarian; 98% in the experiment with SK-OV-3 ovarian; 95.4% with IGROV1 ovarian; 106% in the experiment on OVCAR-3 ovarian. The values for the growth in the experiment with HS 578T breast and with NCI/ADR-RES ovarian were 100% and 101%, respectively.

On to `Cn1c(=O)c2[nH]c(C(O)C(O)C(O)C(O)CO)nc2n(C)c1=O` (centres undefined), for which the growth is 104% in the experiment with SK-MEL-2 melanoma; 103% in the experiment with EKVX NSCLC; 107% in the experiment on SN12C renal; 91.8% in the experiment on UO-31 renal; 103% in the experiment with TK-10 renal; 106% in the experiment on ACHN renal. For the same molecule, the growth in the experiment on CAKI-1 renal was 102%; in the experiment with A498 renal, 106%; with CCRF-CEM leukemia it was 105%; in the experiment on MOLT-4 leukemia it was 103%; in the experiment with SR leukemia, 105%; in the experiment with RPMI-8226 leukemia it was 110%. Moreover, the growth in the experiment on OVCAR-8 ovarian was 108%; with OVCAR-5 ovarian, 101%; with OVCAR-4 ovarian, 116%; with SK-OV-3 ovarian it was 99.8%; in the experiment with IGROV1 ovarian, 106%; with OVCAR-3 ovarian, 109%. Moreover, the growth with HS 578T breast was 107%; with NCI/ADR-RES ovarian, 100%.

Take `CC(C)Oc1nc2c(c(=O)n(C)c(=O)n2C)n1C`: the growth is 107% with SK-MEL-2 melanoma; 103% in the experiment with EKVX NSCLC; 108% in the experiment with SN12C renal; 91.3% in the experiment with UO-31 renal; 95.3% with TK-10 renal; 101% in the experiment with ACHN renal. Also, the growth in the experiment with CAKI-1 renal was 100%; with A498 renal, 106%; in the experiment with CCRF-CEM leukemia, 95.3%; in the experiment with MOLT-4 leukemia it was 94.4%; with SR leukemia, 104%; in the experiment with RPMI-8226 leukemia, 105%. The growth in the experiment with OVCAR-8 ovarian is 103%; in the experiment with OVCAR-5 ovarian, 106%; with OVCAR-4 ovarian, 115%; in the experiment with SK-OV-3 ovarian, 102%; with IGROV1 ovarian, 102%; in the experiment on OVCAR-3 ovarian, 110%. Moreover, the growth in the experiment on HS 578T breast was 116%; with NCI/ADR-RES ovarian it was 98.1%.

Regarding `Nc1c(C(=O)Nc2ccccc2)sc2nc3c(cc12)CN(CCc1ccccc1)CC3`, the growth in the experiment with SK-MEL-2 melanoma is 105%; in the experiment on EKVX NSCLC, 88.3%; in the experiment on SN12C renal, 89.4%; in the experiment on UO-31 renal, 80.3%; in the experiment with TK-10 renal, 113%; in the experiment with ACHN renal, 95.3%. For the same molecule, the growth in the experiment on CAKI-1 renal was 86.9%; in the experiment on A498 renal, 91.3%; with CCRF-CEM leukemia, 104%; in the experiment on MOLT-4 leukemia, 104%; with SR leukemia, 90%; in the experiment with RPMI-8226 leukemia, 92.2%. The growth is 99.7% in the experiment with OVCAR-8 ovarian; 99% in the experiment on OVCAR-5 ovarian; 86.9% with OVCAR-4 ovarian; 96.5% in the experiment on IGROV1 ovarian; 109% in the experiment with OVCAR-3 ovarian; 89.1% in the experiment on HS 578T breast. Moreover, in the experiment with NCI/ADR-RES ovarian, the growth is 87.3%.

On to `C[C@@]1(N2C(=O)OC[C@@H]2c2ccccc2)C(=O)N([C@H](CC(=O)N2CCC(N3CCCCC3)CC2)C(=O)NCc2cccc(C(F)(F)F)c2)[C@@H]1/C=C/c1ccccc1`, for which the growth in the experiment on SK-MEL-2 melanoma is 64.8%; in the experiment on EKVX NSCLC, 71.7%; in the experiment on SN12C renal, 74.3%; with UO-31 renal, 57.8%; in the experiment on TK-10 renal it was 79.1%; in the experiment with ACHN renal, 75.2%. Besides, the growth is 82.8% in the experiment with CAKI-1 renal; 52.3% in the experiment on A498 renal; 42.6% in the experiment on CCRF-CEM leukemia; 10.7% in the experiment on MOLT-4 leukemia; -38.4% (active) with SR leukemia; 37.1% in the experiment on RPMI-8226 leukemia. For the same molecule, the growth in the experiment with OVCAR-8 ovarian was 89.8%; with OVCAR-4 ovarian it was 66.3%; with SK-OV-3 ovarian it was 78.9%; with IGROV1 ovarian it was 72.1%; with OVCAR-3 ovarian, 73.2%; with HS 578T breast, 66.1%. Besides, the growth with NCI/ADR-RES ovarian is 81.8%.

For the molecule `c1ccc(CSc2ncnc3nc[nH]c23)nc1`, the growth in the experiment with SK-MEL-2 melanoma was 112%; in the experiment with EKVX NSCLC, 99.6%; in the experiment with SN12C renal, 98.6%; in the experiment on UO-31 renal, 96.4%; in the experiment on TK-10 renal, 101%; with ACHN renal, 105%. Also, the growth in the experiment on CAKI-1 renal is 57%; with A498 renal, 102%; in the experiment with CCRF-CEM leukemia it was 102%; in the experiment with MOLT-4 leukemia, 97.7%; in the experiment on SR leukemia it was 103%; with RPMI-8226 leukemia, 124%. Besides, the growth in the experiment with OVCAR-8 ovarian was 120%; with OVCAR-5 ovarian, 96.6%; with OVCAR-4 ovarian, 105%; in the experiment on IGROV1 ovarian, 105%; with HS 578T breast, 121%; in the experiment on NCI/ADR-RES ovarian it was 103%.

Take `COc1cccc(-c2cn3c(ccc4ccccc43)n2)c1`: the growth with SK-MEL-2 melanoma was 22.1%; in the experiment on EKVX NSCLC, 20.8%; in the experiment on SN12C renal it was 40.2%; with UO-31 renal, 37.2%; in the experiment with TK-10 renal, 88.8%; with ACHN renal it was 40.1%. Besides, the growth in the experiment on CAKI-1 renal was 32.4%; with A498 renal, -3.78% (active); with CCRF-CEM leukemia, 26.6%; with MOLT-4 leukemia, 48.7%; in the experiment with SR leukemia, 31.9%; in the experiment on RPMI-8226 leukemia, 31.8%. In addition, the growth with OVCAR-8 ovarian was 45.7%; in the experiment with OVCAR-5 ovarian, 52.7%; in the experiment with OVCAR-4 ovarian, 61.6%; in the experiment with IGROV1 ovarian, 41.2%; in the experiment on OVCAR-3 ovarian it was 16.7%; in the experiment on HS 578T breast, 21.6%.
